Test results taken from PubChem BioAssay AID1159580 (chemical genetic matrix, 2015).
The campaign covered roughly 5,500 compounds. About 2,000 (36%) were called active. Another 18% or so got no clear call; they are omitted. Cut-off read from the data, not from the text of the source: active = normalized growth mostly below about 0.91 (no sharp cut-off); inconclusive = no clear call, values can overlap the other calls; inactive = mostly above about 0.92. Some of the results follow.

Test: chemical genetic growth profiling, strain panel (AID 1159580);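 note: tested at 20 µM; growth read once vehicle control cultures reached saturation at 30 °C; 1 = growth at the plate median or of vehicle wells; lower values mean less growth of the strain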
Conditions: growth OD

Measured: normalized growth

CC1(C)C2CC[C@]3(C)C(C(=O)C=C4[C@@H]5C[C@@](C)(C(=O)O)CC[C@]5(C)CC[C@]43C)[C@@]2(C)CC[C@@H]1OC(=O)CCC(=O)O (stereo partly drawn)
inactive: S. cerevisiae deletion strains, locus YKL009W, strain mrt4, hits give low values 0.975 | S. cerevisiae deletion strains, locus YKL068W, hits give low values 0.986 | S. cerevisiae deletion strains, locus YKL085W, strain MDH1 (second series), hits give low values 0.984 | S. cerevisiae deletion strains, locus YKL085W, strain MDH1, hits give low values 0.984 | S. cerevisiae deletion strains, locus YKL160W, strain elf1, hits give low values 0.938 | S. cerevisiae deletion strains, locus YKL190W, strain CNB1, hits give low values 0.991 | S. cerevisiae deletion strains, locus YKR001C, strain vps1, hits give low values 0.999 | S. cerevisiae deletion strains, locus YKR026C, strain gcn3, hits give low values 0.987 | S. cerevisiae deletion strains, locus YKR091W, strain srl3, hits give low values 0.989 | S. cerevisiae deletion strains, locus YLL001W, strain dnm1, hits give low values 1 | S. cerevisiae deletion strains, locus YLL026W, hits give low values 0.977 | S. cerevisiae deletion strains, locus YLL041C, strain sdh2, hits give low values 0.982 | S. cerevisiae deletion strains, locus YLR027C, strain aat2, hits give low values 1 | S. cerevisiae deletion strains, locus YLR039C, strain RIC1, hits give low values 0.944 | S. cerevisiae deletion strains, locus YLR058C, strain SHM2, hits give low values 0.986 | S. cerevisiae deletion strains, locus YLR102C, strain apc9, hits give low values 0.996 | S. cerevisiae deletion strains, locus YLR221C, strain rsa3, hits give low values 1 | S. cerevisiae deletion strains, locus YLR258W, strain gsy2, hits give low values 0.98 | S. cerevisiae deletion strains, locus YLR262C, strain YPT6 (second series), hits give low values 0.962 | S. cerevisiae deletion strains, locus YLR262C, strain YPT6, hits give low values 0.91 | S. cerevisiae deletion strains, locus YLR268W, strain sec22, hits give low values 0.998 | S. cerevisiae deletion strains, locus YLR320W, strain mms22, hits give low values 0.999 | S. cerevisiae deletion strains, locus YLR330W, strain CHS5, hits give low values 0.992 | S. cerevisiae deletion strains, locus YLR342W, strain FKS1 (second series), hits give low values 0.995 | S. cerevisiae deletion strains, locus YLR342W, strain FKS1, hits give low values 0.985 | S. cerevisiae deletion strains, locus YLR357W, strain rsc2, hits give low values 0.967 | S. cerevisiae deletion strains, locus YLR370C, strain arc18, hits give low values 0.967 | S. cerevisiae deletion strains, locus YLR371W, strain rom2, hits give low values 1 | S. cerevisiae deletion strains, locus YLR384C, strain iki3, hits give low values 0.983 | S. cerevisiae deletion strains, locus YLR418C, strain cdc73, hits give low values 0.968 | S. cerevisiae deletion strains, locus YML016C, strain PPZ1, hits give low values 1 | S. cerevisiae deletion strains, locus YML032C, strain rad52, hits give low values 0.994 | S. cerevisiae deletion strains, locus YML120C, strain ndi1, hits give low values 0.997 | S. cerevisiae deletion strains, locus YML124C, strain tub3, hits give low values 1 | S. cerevisiae deletion strains, locus YMR058W, strain fet3, hits give low values 1.04 | S. cerevisiae deletion strains, locus YMR078C, strain ctf18, hits give low values 0.976 | S. cerevisiae deletion strains, locus YMR125W, strain sto1, hits give low values 0.975 | S. cerevisiae deletion strains, locus YMR129W, hits give low values 0.99 | S. cerevisiae deletion strains, locus YMR205C, strain PFK2, hits give low values 0.97 | S. cerevisiae deletion strains, locus YMR223W, strain ubp8, hits give low values 0.973 | S. cerevisiae deletion strains, locus YMR231W, strain pep5, hits give low values 0.978 | S. cerevisiae deletion strains, locus YMR263W, strain SAP30, hits give low values 1 | S. cerevisiae deletion strains, locus YMR307W, strain GAS1, hits give low values 1.01 | S. cerevisiae deletion strains, locus YNL067W, strain RPL9B, hits give low values 1.02 | S. cerevisiae deletion strains, locus YNL071W, strain lat1, hits give low values 0.994 | S. cerevisiae deletion strains, locus YNL183C, strain NPR1, hits give low values 0.991 | S. cerevisiae deletion strains, locus YNL209W, strain ssb2, hits give low values 0.967 | S. cerevisiae deletion strains, locus YNL233W, strain BNI4, hits give low values 1.03 | S. cerevisiae deletion strains, locus YNL248C, strain rpa49, hits give low values 0.909 | S. cerevisiae deletion strains, locus YNL250W, strain rad50, hits give low values 0.949 | S. cerevisiae deletion strains, locus YNL271C, strain bni1, hits give low values 0.983 | S. cerevisiae deletion strains, locus YNL298W, strain CLA4, hits give low values 0.997 | S. cerevisiae deletion strains, locus YNL307C, strain MCK1, hits give low values 0.992 | S. cerevisiae deletion strains, locus YNL322C, strain KRE1 (second series), hits give low values 0.979 | S. cerevisiae deletion strains, locus YNL322C, strain KRE1, hits give low values 0.99 | S. cerevisiae deletion strains, locus YNR049C, strain mso1, hits give low values 0.983 | S. cerevisiae deletion strains, locus YNR052C, strain pop2, hits give low values 0.975 | S. cerevisiae deletion strains, locus YOL006C, strain TOP1, hits give low values 1.04 | S. cerevisiae deletion strains, locus YOL012C, strain htz1 1.07 | S. cerevisiae deletion strains, locus YOL147C, strain pex11, hits give low values 0.989 | S. cerevisiae deletion strains, locus YOR001W, strain rrp6, hits give low values 1.03 | S. cerevisiae deletion strains, locus YOR061W, strain CKA2, hits give low values 0.991 | S. cerevisiae deletion strains, locus YOR069W, strain VPS5, hits give low values 0.982 | S. cerevisiae deletion strains, locus YOR070C, strain gyp1, hits give low values 0.986 | S. cerevisiae deletion strains, locus YOR080W, strain dia2, hits give low values 1.01 | S. cerevisiae deletion strains, locus YOR083W, strain WHI5, hits give low values 0.891 | S. cerevisiae deletion strains, locus YOR106W, strain vam3, hits give low values 0.896 | S. cerevisiae deletion strains, locus YOR136W, strain idh2, hits give low values 0.998 | S. cerevisiae deletion strains, locus YOR144C, strain elg1, hits give low values 1 | S. cerevisiae deletion strains, locus YOR184W, strain ser1, hits give low values 0.96 | S. cerevisiae deletion strains, locus YOR231W, strain MKK1, hits give low values 1.06 | S. cerevisiae deletion strains, locus YOR265W, strain rbl2, hits give low values 0.974 | S. cerevisiae deletion strains, locus YOR270C, strain vph1, hits give low values 0.867 | S. cerevisiae deletion strains, locus YOR290C, strain snf2, hits give low values 0.96 | S. cerevisiae deletion strains, locus YOR316C, strain cot1, hits give low values 0.992 | S. cerevisiae deletion strains, locus YPL051W, strain arl3, hits give low values 0.966 | S. cerevisiae deletion strains, locus YPL055C, strain LGE1, hits give low values 1.08 | S. cerevisiae deletion strains, locus YPL078C, strain atp4, hits give low values 0.962 | S. cerevisiae deletion strains, locus YPL106C, strain sse1, hits give low values 0.986 | S. cerevisiae deletion strains, locus YPL240C, strain hsp82, hits give low values 0.978 | S. cerevisiae deletion strains, locus YPL241C, strain CIN2, hits give low values 0.992 | S. cerevisiae deletion strains, locus YPL256C, strain CLN2, hits give low values 1.05 | S. cerevisiae deletion strains, locus YPR119W, strain clb2, hits give low values 0.992 | S. cerevisiae deletion strains, locus YPR141C, strain kar3, hits give low values 0.999 | S. cerevisiae deletion strains, locus YPR163C, strain tif3, hits give low values 0.983 | S. cerevisiae deletion strains, locus YPR167C, strain met16, hits give low values 0.99 | S. cerevisiae deletion strains, strain wtn01, hits give low values 0.976 | S. cerevisiae strains, strain wild type, hits give low values 0.991
